Screening results: PubChem BioAssay, National Center for Advancing Translational Sciences (NCATS)
Rows were chosen to be rich in hits. Some 19% of all compounds tested hit in one or more screens of this group.
MCF10A rereplic: A quantitative high throughput screen for small molecules that induce DNA re-replication in MCF 10a normal breast cells; Potency, µM (series often up to 46.1 µM), hits mostly activators; MCF 10A DNA re-replication, Hoechst nuclear intensity, 48 h; AID 624296, 2012; 2.9% of 350,000 active; further: nearly all actives have a fitted effect of over 50% in size
TDP1 cell CPT: qHTS for Inhibitors of human tyrosyl-DNA phosphodiesterase 1 (TDP1): qHTS in cells in presence of CPT | chicken DT40 Tdp1-/-;hTDP1 cells + 20 nM CPT, ATP luminescence, 48 h | Potency, µM (highest dose often 46.2 µM), usual class: inhibitors | 12% of 420,000 active | AID 686979, 2013; further: nearly all actives have a fitted effect of over 55% in size
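Cell growth measured by CellTiter-Glo luminescence after a minimum 48 h, 37 C compound exposure with 20 nM CPT in Tdp1-knockout DT40 cells stably expressing hTDP1, seeded 400/well; qHTS titration format.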
SW480 rereplic: A quantitative high throughput screen for small molecules that induce DNA re-replication in SW480 colon adenocarcinoma cells. SW480 DNA re-replication, Hoechst DNA content imaging, 48 h. Potency, µM (doses to about 46.1 µM), most hits filed as activators. 1.8% of 340,000 active; further: nearly all actives have a fitted effect of over 55% in size
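Treated cells incubate 48 hr (37 C, 5% CO2), are stained 40 min with Hoechst, and nuclear fluorescence is enumerated; a rise in nuclei with high DNA signal marks re-replication.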
IL-1B inflam inh: qHTS for Inhibitors of Inflammasome Signaling: IL-1-beta AlphaLISA Primary Screen; 4.7% of 360,000 active; AID 743279, 2014; THP-1 LPS/ATP IL-1B secretion, AlphaLISA, 16 h; active compounds read low; activity change, % at 57.5 µM; in the data active means activity change below about -50%; inconclusive means mostly about -30% to -49%
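Secreted IL-1B measured by AlphaLISA bead assay after 16 h compound exposure of THP-1 cells; compounds (final up to 57.5 uM) added 1 h before LPS (250 ng/mL) and ATP (1.25 mM) stimulation; lower signal means less secretion.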
TDP1 cell noCPT: qHTS for Inhibitors of human tyrosyl-DNA phosphodiesterase 1 (TDP1): qHTS in cells in absence of CPT | DT40 Tdp1-/- hTDP1 cells, no CPT, ATP luminescence, 48 h | Potency, µM (top dose mostly 46.2 µM), hits mostly inhibitors | 15% of 420,000 active | AID 686978, 2013; further: nearly all actives have a fitted effect of over 55% in size
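Chicken DT40 Tdp1-/- cells complemented with human TDP1, screened without camptothecin (DMSO vehicle only), 400 cells/well. Compounds pin-transferred, cells incubated at 37 °C for at least 48 hr. Growth read as ATP-dependent luminescence (CellTiter-Glo, 30 min at RT).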
Chronic BCR inh: qHTS Assay to Find Inhibitors of Chronic Active B-Cell Receptor Signaling | ABC-DLBCL IkBa-CBG/CBR reporter, luminescence ratio, 4 h | Potency, µM (highest dose often 46.1 µM), usual class: inhibitors | 0.05% of 340,000 active | AID 493014, 2011; active means well fitted inhibition curve with a large enough effect in the signal ratio, with a control signal flat, not every such curve was filed as active; inconclusive means small, poorly fitted or top-dose-only effect, or effect the other way, or a change in a side signal; the % refers to the signal ratio
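Compounds up to 46 uM were incubated four hours with TMD8 cells whose green CBG68 luciferase is fused to IkappaBalpha; red CBR luminescence normalised the signal, and concentration-effect curves were fitted to fusion, red and ratio data.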
Hits are given with their value; [ ] = another dose, or the depositor's remark. Unless noted, the call rests on the fitted dose curve; in most records, active means well fitted curve in the direction sought with a large enough effect; inconclusive means small, poorly fitted or top-dose-only effect, or another doubt; inactive means no such curve, though single readings can be large; an effect the other way counts as inactive or inconclusive.

Results for O=C(N/N=C/C(Cl)=C/c1ccc([N+](=O)[O-])cc1)C(=O)Nc1ccc(C(=O)O)cc1 ?
MCF10A rereplic: inconclusive; TDP1 cell CPT: 15µM; SW480 rereplic: inconclusive; IL-1B inflam inh: -52; TDP1 cell noCPT: 21µM; Chronic BCR inh: inconclusive

How did Cc1ccc2nc3n(c(=O)c2c1)-c1cc2ccccc2cc1C(=O)NC3CC(C)C (centres undefined) do in these assays?
TDP1 cell CPT: 16µM; IL-1B inflam inh: inactive; TDP1 cell noCPT: 16µM

Results for O=C(O)Cc1sc(Nc2cccc3ccccc23)nc1-c1ccccc1 ?
MCF10A rereplic: inactive; TDP1 cell CPT: inactive; SW480 rereplic: inactive; IL-1B inflam inh: inactive; TDP1 cell noCPT: inactive; Chronic BCR inh: inconclusive

How did Cc1ccc(CC2CC(=O)N(c3cc(Cl)ccn3)C2=O)cc1 (centres undefined) do in these assays?
MCF10A rereplic: inactive; TDP1 cell CPT: inactive; SW480 rereplic: inactive; IL-1B inflam inh: inactive; TDP1 cell noCPT: inactive; Chronic BCR inh: inactive

Results for CCOc1ccc(C(=O)CC(C(=O)O)N2CCN(Cc3ccccc3)CC2)cc1 (centres undefined) ?
MCF10A rereplic: 16µM; TDP1 cell CPT: 21µM; SW480 rereplic: inactive; IL-1B inflam inh: inactive; TDP1 cell noCPT: 3.7µM; Chronic BCR inh: inconclusive

Results for CCc1nc2ccc(C(=O)NCCN3CCOCC3)cn2c1N(C=O)Cc1ccc(OC)cc1 ?
TDP1 cell CPT: inactive; IL-1B inflam inh: inactive; TDP1 cell noCPT: inactive

What do the screens show for `O=C(C1CCCCC1)N(CCN1CCN(c2ccccc2CO)CC1)c1ccccn1`?
TDP1 cell CPT: inconclusive; TDP1 cell noCPT: 10.3µM

What do the screens show for `CCOc1ccc(S(=O)(=O)n2nnc3ccccc32)cc1C`?
MCF10A rereplic: inactive; TDP1 cell CPT: inactive; SW480 rereplic: inactive; IL-1B inflam inh: inactive; TDP1 cell noCPT: inactive; Chronic BCR inh: inactive

What do the screens show for `Cc1cccc(N2CCN(C(=O)C3CCN(c4ncnc5c4nc4n5CCCCC4)CC3)CC2C)c1` (centres undefined)?
MCF10A rereplic: 14.6µM; TDP1 cell CPT: 6.51µM; SW480 rereplic: inconclusive; IL-1B inflam inh: inconclusive; TDP1 cell noCPT: 4.61µM; Chronic BCR inh: inconclusive

Results for Cc1cc(C)c2c(-n3cccc3)c(NC(=O)OC(C)C)sc2n1 ?
MCF10A rereplic: inactive; TDP1 cell CPT: 18.4µM; SW480 rereplic: inactive; IL-1B inflam inh: inactive; TDP1 cell noCPT: 20.6µM; Chronic BCR inh: inconclusive

How did CCN(CC)CCNC(=O)c1sc2ncccc2c1-n1cccc1 do in these assays?
TDP1 cell CPT: inactive; TDP1 cell noCPT: inactive

Results for Cn1cc([N+](=O)[O-])c(C(=O)Nc2ccc(-c3nc4ccccc4[nH]3)cc2)n1 ?
MCF10A rereplic: inactive; TDP1 cell CPT: inactive; SW480 rereplic: inconclusive; IL-1B inflam inh: inactive; TDP1 cell noCPT: inconclusive; Chronic BCR inh: inconclusive

What do the screens show for `C=CCNC(=O)C1CCN(S(=O)(=O)c2ccc(Br)cc2)CC1`?
MCF10A rereplic: inactive; TDP1 cell CPT: inconclusive; SW480 rereplic: inactive; IL-1B inflam inh: inactive; TDP1 cell noCPT: 16µM; Chronic BCR inh: inactive

How did CC1=NN(C(=O)c2ccccc2Cl)C(O)(c2ccccc2)C1 (centres undefined) do in these assays?
MCF10A rereplic: inactive; TDP1 cell CPT: inactive; SW480 rereplic: inactive; IL-1B inflam inh: inactive; TDP1 cell noCPT: inactive; Chronic BCR inh: inconclusive

What do the screens show for `COc1cc(C(=O)Nc2ccc(C)cn2)ccc1OCC(=O)N1CCOCC1`?
MCF10A rereplic: inactive; TDP1 cell CPT: inactive; SW480 rereplic: inactive; IL-1B inflam inh: inactive; TDP1 cell noCPT: inactive; Chronic BCR inh: inconclusive

What do the screens show for `CCOC(=O)C1(CCCc2ccccc2)CCN(C(=O)c2cncs2)CC1`?
MCF10A rereplic: inactive; TDP1 cell CPT: 18µM; SW480 rereplic: inactive; IL-1B inflam inh: inactive; TDP1 cell noCPT: 23µM; Chronic BCR inh: inactive

What do the screens show for `CCOC(=O)c1ccc(N2CCOCC2)c(NS(=O)(=O)c2ccc(F)cc2)c1`?
MCF10A rereplic: inactive; TDP1 cell CPT: inactive; SW480 rereplic: inactive; IL-1B inflam inh: inactive; TDP1 cell noCPT: inactive; Chronic BCR inh: inactive

What do the screens show for `CCn1c(C)c(C)c2cc(C(=O)NC3CCCCCC3)ccc21`?
MCF10A rereplic: inactive; TDP1 cell CPT: 16.4µM; SW480 rereplic: inactive; IL-1B inflam inh: inactive; TDP1 cell noCPT: 20.6µM; Chronic BCR inh: inconclusive

How did Cc1c(-n2c(SCC(=O)O)nnc2-c2ccccc2Br)c(=O)n(-c2ccccc2)n1C do in these assays?
MCF10A rereplic: inactive; TDP1 cell CPT: inactive; SW480 rereplic: inactive; IL-1B inflam inh: inactive; TDP1 cell noCPT: inactive; Chronic BCR inh: inactive

How did CC(C)[C@@H]1Cc2[nH]n(C)c(=O)c2[C@H](c2ccc(F)cc2)O1 do in these assays?
TDP1 cell CPT: inactive; IL-1B inflam inh: inactive; TDP1 cell noCPT: inactive

What do the screens show for `COc1ccc(-c2nc3cnc(N4CCN(C)CC4)nc3n(CCc3ccccc3)c2=O)cc1`?
TDP1 cell CPT: inactive; TDP1 cell noCPT: inactive

Results for CC(=O)Nc1cc(-c2ccc(N3CCN(C)CC3)cc2)cn2c(-c3ccc(F)c(Cl)c3)cnc12 ?
TDP1 cell CPT: 18µM; TDP1 cell noCPT: inconclusive

How did OC(COc1cccc2ccccc12)CN1CCOCC1 (centres undefined) do in these assays?
MCF10A rereplic: inactive; TDP1 cell CPT: inactive; SW480 rereplic: inactive; IL-1B inflam inh: inactive; TDP1 cell noCPT: inactive

What do the screens show for `CC(C)CCNC(=O)c1cn(C)c2ccc(S(=O)(=O)N3CCOCC3)cc2c1=O`?
TDP1 cell CPT: inactive; TDP1 cell noCPT: inactive

How did Oc1ccc(Br)cc1/C=N/NC(=S)NCCc1ccccc1 do in these assays?
MCF10A rereplic: inconclusive; TDP1 cell CPT: inconclusive; SW480 rereplic: inconclusive; IL-1B inflam inh: -74.6; TDP1 cell noCPT: 16.4µM; Chronic BCR inh: inactive

Results for C[C@H](CO)N1C[C@H](C)[C@@H](CN(C)S(=O)(=O)c2cn(C)cn2)Oc2ncc(Br)cc2C1=O ?
TDP1 cell CPT: inactive; IL-1B inflam inh: inactive; TDP1 cell noCPT: inconclusive

Results for Cc1ccc(Cn2cnc3ccccc32)cc1 ?
MCF10A rereplic: inactive; TDP1 cell CPT: 15µM; SW480 rereplic: inactive; IL-1B inflam inh: -54; TDP1 cell noCPT: 21µM; Chronic BCR inh: inconclusive

What do the screens show for `CC(C)N1CCc2c(sc(NC(=O)c3ccc(C(=O)c4ccccc4)cc3)c2C(N)=O)C1`?
MCF10A rereplic: 16µM; TDP1 cell CPT: inconclusive; SW480 rereplic: inconclusive; IL-1B inflam inh: -98; TDP1 cell noCPT: 23µM; Chronic BCR inh: inconclusive

Results for COc1cccc(NC(CNS(=O)(=O)c2ccc(Cl)cc2)c2ccccc2)c1 (centres undefined) ?
TDP1 cell CPT: inconclusive; TDP1 cell noCPT: 16µM
